Source: PubChem BioAssay (NCATS)
Records with an inconclusive call do not appear. Activity calls are given as the source filed them. Unless noted, the call rests on the fitted dose curve; in most records, active means well fitted curve in the direction sought with a large enough effect; inconclusive means small, poorly fitted or top-dose-only effect, or another doubt; inactive means no such curve, though single readings can be large; an effect the other way counts as inactive or inconclusive.

Key:
[1] = biological target: Cytochrome P450 3A4 (Homo sapiens) (UniProt P08684); assay: qHTS Assay for Inhibitors and Substrates of Cytochrome P450 3A4 (AID 884); further: on the % scale 0 is the no-effect control and ±100 the full control effect; nearly all actives have a fitted effect of over 50% in size
Outline: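 Luminescent readout of luciferin produced by CYP3A4 (20 nM) dealkylation of Luciferin-PPXE, 25 uM (its KM). NADPH-driven reaction ran 60 min at RT after 10 min compound preincubation; data scaled to 57 uM ketoconazole as 100% inhibition.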

[2] = qHTS Assay for Lipid Storage Modulators (AID 1519; calls by dose curve; on activity change, negative = inhibition: on the % scale 0 is the no-effect control and ±100 the full control effect); conditions: Drosophila S3 cells, BODIPY lipid droplet/cell ratio, laser cytometry, cells loaded with oleic acid; for activity change, negative = inhibition: at 57.5 µM (top of the series)
Outline: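 Cells seeded at 5,000 per well were treated with compounds over a concentration series and loaded with oleic acid (400 uM, as added). Lipid droplet fluorescence (488 nm excitation, 500-530 nm channel) was read by laser-scanning cytometry and normalized to 20 uM Triacsin C.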

[3] = biological target: Ubiquitin carboxyl-terminal hydrolase 1 (Homo sapiens) (UniProt O94782); assay: Inhibitors of USP1/UAF1: Pilot qHTS (AID 504865);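 further: rhodamine fluorescence freed from ubiquitin-rhodamine substrate followed over time; top concentration of the series differs between compounds; on the % scale 0 is the no-effect control and ±100 the full control effect; nearly all actives have a fitted effect of over 35% in size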
Outline: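 In 50mM HEPES pH 7.8 containing 0.5mM EDTA, 1mM TCEP, 0.1 mg/ml BSA and 0.01% Tween-20, 1nM USP1/UAF1 is exposed to compound for 15 min, then Ub-Rho (150nM final) is added and fluorescence is read over time.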

[4] = biological target: DNA dC->dU-editing enzyme APOBEC-3G (Homo sapiens) (UniProt Q9HC16); assay: qHTS for inhibitors of Vif-A3G interactions: Validation (AID 588379); further: 0% is about no effect
Outline: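 Yellow fluorescence (Ex 488, Em 500-530) of Vif-coexpressing HeLa A3G-eYFP cells, scanned by Acumen cytometer, reports blocked A3G degradation. Cells plated at 700/well overnight at 37 deg C before compound addition, then a further overnight compound incubation at 37 deg C.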

[5] = Confirmation and Secondary Assay for Modulators of Hemoglobin Beta Chain Splicing at IVS2 654 locus (AID 910);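 further: HeLa cells stably carrying EGFP split by mutant beta-globin IVS2-654 intron; % of control where 0% means no effect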
Outline: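 HeLa cells stably expressing EGFP interrupted by β-globin IVS2-654 intron, seeded overnight in Opti-MEM/2% FCS, then treated 2 days at 37 °C. Restored splicing read as total peak GFP intensity per well by laser scanning cytometry (488 nm excitation, 500–520 nm emission); 500 nM antisense PNA as control.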

[6] = Confirmation and Secondary Assay for Modulators of Hemoglobin Beta Chain Splicing at IVS2 705 locus (AID 930);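 further: HeLa cells stably expressing the EGFP-705 splicing reporter; GFP fluorescence per well restored by corrected splicing of the IVS2-705 intron in EGFP; % of control where 0% means no effect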
Outline: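 Assay measures total GFP intensity per well in HeLa EGFP-705 cells after 2 days with compound; mis-splicing normally truncates EGFP, so fluorescence indicates corrected splicing.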

[7] = biological target: ATP-dependent 6-phosphofructokinase (Trypanosoma brucei brucei) (UniProt O15648); assay: qHTS Assay to Find Inhibitors of T. brucei phosphofructokinase: hit validation (AID 492961); further: on the % scale 0 is the no-effect control and ±100 the full control effect
Outline: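 Luminescence from ADP-Glo reports ADP generated as T. brucei PFK (1.25 nM) phosphorylates 0.5 mM fructose-6-phosphate using 0.1 mM ATP. Reactions ran 45 min at room temperature, pH 8.0.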

[8] = biological target: Luciferin 4-monooxygenase (Photinus pyralis) (UniProt P08659); assay: Biochemical firefly luciferase enzyme assay for NPC (AID 624030);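 further: purified P. pyralis luciferase at 10 nM with luciferin and ATP substrate; 0% = DMSO and -100% = full luciferase inhibition by PTC124 control; nearly all actives have a fitted effect of over 70% in size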
Outline: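 Purified P. pyralis luciferase at 10 nM in 50 mM Tris Acetate (final), luminescence read within 5 minutes of enzyme addition to compounds. Activity normalised to PTC124 versus DMSO; concentration-response curves classed by r2, magnitude and activity.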

[9] = S16 Schwann cell PMP22 intronic element firefly luciferase assay (AID 624032);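 further: plate controls were DMSO for no effect and PTC124 positive control mean for full effect; nearly all actives have a fitted effect of over 30% in size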
Outline: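 Rat S16 Schwann cells stably carrying firefly luciferase driven by a PMP22 intronic element, in 10% FBS, treated 24 h at 37 C. ONE-Glo luminescence normalized to PTC124 control and DMSO (0%); curves classed by r2, magnitude and activity.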

[10] = qHTS profiling for inhibitors of Plasmodium falciparum proliferation (AID 504749); further: potency means the concentration at half of the fitted maximal effect;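 on activity, negative = inhibition: 0% = DMSO vehicle and full inhibition = artemisinin control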; on all read-outs here: nearly all actives have a fitted effect of over 60% in size; conditions: P. falciparum in erythrocytes, SYBR Green DNA, 72 h; for activity, negative = inhibition: at 28.7 µM (top of the series)
Outline: (§1)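 SYBR Green fluorescence (ex 485 nm, em 535 nm) reports parasite DNA after 72 h compound exposure of infected red cells at 0.3% parasitemia, 2.5% hematocrit; signal normalized to 0.29 uM artemisinin and vehicle wells.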

[11] = test system: CP191; assay: as above; conditions: P. falciparum in erythrocytes, SYBR Green DNA, 72 h; series mostly up to 12.8 µM
Outline: as §1

[12] = test system: CP194; assay: as above; conditions: P. falciparum in erythrocytes, SYBR Green DNA, 72 h; series mostly up to 12.8 µM
Outline: as §1

[13] = test system: CP201; assay: as above; conditions: P. falciparum in erythrocytes, SYBR Green DNA, 72 h; series mostly up to 12.8 µM
Outline: as §1

[14] = test system: CP315; assay: as above; conditions: P. falciparum in erythrocytes, SYBR Green DNA, 72 h; series mostly up to 12.8 µM
Outline: as §1

[15] = test system: FAB9; assay: as above; conditions: P. falciparum in erythrocytes, SYBR Green DNA, 72 h; series mostly up to 12.8 µM
Outline: as §1

[16] = test system: JCK; assay: as above; conditions: P. falciparum in erythrocytes, SYBR Green DNA, 72 h; series mostly up to 12.8 µM
Outline: as §1

[17] = test system: P94_40; assay: as above; conditions: P. falciparum in erythrocytes, SYBR Green DNA, 72 h; series mostly up to 12.8 µM
Outline: as §1

[18] = test system: PC15; assay: as above; conditions: P. falciparum in erythrocytes, SYBR Green DNA, 72 h; series mostly up to 12.8 µM
Outline: as §1

[19] = test system: PC49; assay: as above; conditions: P. falciparum in erythrocytes, SYBR Green DNA, 72 h; series mostly up to 12.8 µM
Outline: as §1

[20] = biological target: Cytochrome P450 3A4 (Homo sapiens) (UniProt P08684); assay: qHTS Assay for Activators of Cytochrome P450 3A4 (AID 885); further: nearly all actives have a fitted effect of over 65% in size
Outline: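 CYP3A4 activity: Luciferin-PPXE O-dealkylation, 25uM substrate, 200mM KPO4, RT throughout. Read-out is luciferase luminescence; higher values reflect activation.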

[21] = measured here: cell count channel max response
[22] = measured here: lipid channel max response

Chain of Luciferin 4-monooxygenase (Photinus pyralis) (P08659 whole entry, looked up): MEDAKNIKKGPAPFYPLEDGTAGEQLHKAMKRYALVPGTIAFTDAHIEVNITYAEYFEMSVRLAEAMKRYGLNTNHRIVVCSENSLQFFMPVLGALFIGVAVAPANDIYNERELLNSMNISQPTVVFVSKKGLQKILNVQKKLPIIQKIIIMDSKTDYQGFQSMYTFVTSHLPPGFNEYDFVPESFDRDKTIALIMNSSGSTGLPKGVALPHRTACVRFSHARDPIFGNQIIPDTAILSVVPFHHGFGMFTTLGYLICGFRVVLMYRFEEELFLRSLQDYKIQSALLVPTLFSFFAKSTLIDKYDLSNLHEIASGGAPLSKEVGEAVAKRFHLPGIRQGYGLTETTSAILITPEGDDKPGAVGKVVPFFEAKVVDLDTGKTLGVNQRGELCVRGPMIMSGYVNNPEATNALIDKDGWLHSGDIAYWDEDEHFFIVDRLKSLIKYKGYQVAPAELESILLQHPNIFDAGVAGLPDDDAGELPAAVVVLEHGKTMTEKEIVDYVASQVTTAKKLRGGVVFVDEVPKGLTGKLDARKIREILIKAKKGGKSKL
Chain of DNA dC->dU-editing enzyme APOBEC-3G (Homo sapiens) (Q9HC16 whole entry, looked up): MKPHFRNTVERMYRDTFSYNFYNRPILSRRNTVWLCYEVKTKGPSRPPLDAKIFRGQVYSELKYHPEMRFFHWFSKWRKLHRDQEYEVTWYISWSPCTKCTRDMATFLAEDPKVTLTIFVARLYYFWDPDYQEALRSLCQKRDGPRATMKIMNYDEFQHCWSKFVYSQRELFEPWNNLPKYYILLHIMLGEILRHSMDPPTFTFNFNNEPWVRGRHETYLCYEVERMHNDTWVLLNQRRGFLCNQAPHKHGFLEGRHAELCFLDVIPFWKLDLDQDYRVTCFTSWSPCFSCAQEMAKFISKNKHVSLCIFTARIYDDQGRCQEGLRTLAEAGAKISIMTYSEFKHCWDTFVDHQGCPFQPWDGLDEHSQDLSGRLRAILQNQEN
Chain of Cytochrome P450 3A4 (Homo sapiens) (P08684 whole entry, looked up): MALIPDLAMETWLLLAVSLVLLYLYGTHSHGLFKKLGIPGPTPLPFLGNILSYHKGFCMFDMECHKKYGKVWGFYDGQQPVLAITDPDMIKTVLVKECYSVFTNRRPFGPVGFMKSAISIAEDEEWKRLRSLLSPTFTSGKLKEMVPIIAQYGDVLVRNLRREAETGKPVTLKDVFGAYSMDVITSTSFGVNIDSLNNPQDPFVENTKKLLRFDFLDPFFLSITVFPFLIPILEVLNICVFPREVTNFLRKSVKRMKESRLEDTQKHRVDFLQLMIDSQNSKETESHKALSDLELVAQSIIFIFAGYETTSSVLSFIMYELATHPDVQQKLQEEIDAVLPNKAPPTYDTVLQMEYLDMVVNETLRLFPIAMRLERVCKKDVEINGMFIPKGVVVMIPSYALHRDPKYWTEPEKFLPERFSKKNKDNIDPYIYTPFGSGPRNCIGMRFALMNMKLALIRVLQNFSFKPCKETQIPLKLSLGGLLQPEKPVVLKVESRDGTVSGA
Chain of Ubiquitin carboxyl-terminal hydrolase 1 (Homo sapiens) (O94782 whole entry, looked up): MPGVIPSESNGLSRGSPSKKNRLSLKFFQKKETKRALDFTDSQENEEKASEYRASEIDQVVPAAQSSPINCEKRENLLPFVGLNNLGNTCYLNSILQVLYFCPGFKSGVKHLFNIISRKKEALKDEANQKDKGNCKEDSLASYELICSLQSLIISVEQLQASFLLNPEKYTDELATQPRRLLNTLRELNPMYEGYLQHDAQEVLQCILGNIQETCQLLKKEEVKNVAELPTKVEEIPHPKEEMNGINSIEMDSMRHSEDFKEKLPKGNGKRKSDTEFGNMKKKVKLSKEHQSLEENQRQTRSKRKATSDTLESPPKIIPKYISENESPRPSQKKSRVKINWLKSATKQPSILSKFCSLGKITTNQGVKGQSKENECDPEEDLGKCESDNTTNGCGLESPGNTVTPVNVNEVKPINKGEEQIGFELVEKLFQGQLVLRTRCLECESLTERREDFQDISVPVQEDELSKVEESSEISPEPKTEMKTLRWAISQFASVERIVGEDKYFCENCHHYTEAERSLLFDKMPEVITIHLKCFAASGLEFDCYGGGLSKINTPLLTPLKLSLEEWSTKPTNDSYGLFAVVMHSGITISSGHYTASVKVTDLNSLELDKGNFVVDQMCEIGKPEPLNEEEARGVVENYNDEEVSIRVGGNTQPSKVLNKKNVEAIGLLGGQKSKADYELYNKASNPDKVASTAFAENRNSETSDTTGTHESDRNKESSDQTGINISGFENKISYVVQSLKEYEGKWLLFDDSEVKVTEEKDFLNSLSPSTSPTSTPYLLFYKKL
Chain of ATP-dependent 6-phosphofructokinase (Trypanosoma brucei brucei) (O15648 whole entry, looked up): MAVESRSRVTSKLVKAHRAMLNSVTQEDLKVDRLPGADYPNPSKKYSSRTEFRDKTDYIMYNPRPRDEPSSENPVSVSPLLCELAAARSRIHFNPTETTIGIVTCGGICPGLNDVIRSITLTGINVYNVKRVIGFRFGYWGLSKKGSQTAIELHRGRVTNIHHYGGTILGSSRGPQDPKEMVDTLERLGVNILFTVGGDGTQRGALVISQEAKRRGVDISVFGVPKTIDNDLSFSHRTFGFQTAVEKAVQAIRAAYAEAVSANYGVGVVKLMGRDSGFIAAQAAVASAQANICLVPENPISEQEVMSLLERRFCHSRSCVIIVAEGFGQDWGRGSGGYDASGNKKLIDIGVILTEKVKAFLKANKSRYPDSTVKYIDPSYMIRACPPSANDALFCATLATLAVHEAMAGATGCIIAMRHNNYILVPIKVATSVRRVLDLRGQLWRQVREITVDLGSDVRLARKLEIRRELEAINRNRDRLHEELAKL

CC(C)CCCC(C)C1CCC2C3CC=C4CC(O)CCC4(C)C3CCC12C (configuration not stated)
inactive: Potency [1] | activity change, negative = inhibition [2] 7.38% | Potency [3] | outcome [4]
5.9%: max response [2, 21]
12%: max response [2, 22]

CC[C@@]12CCCN3CCc4c(n(c5ccccc45)[C@](O)(C(=O)OC)C1)C32 (some centres not stated)
38.6%: max response [2, 22]
inactive: Potency [5] | Potency [6] | activity change, negative = inhibition [2] 6.08% | outcome [7] | Potency [3] | Potency [8] | Potency [9] | activity, negative = inhibition ([10]; parasite line A) 4.65% | activity, negative = inhibition ([10]; parasite line B) -5.85% | Potency [11] | Potency [12] | Potency [13] | Potency [14] | Potency [15] | Potency [16] | Potency [17] | Potency [18] | Potency [19]
25.6%: max response [2, 21]

COC1OC(CO)C(OC2OC(C(=O)O)C(OC3OC(COS(=O)(=O)O)C(OC4OC(C(=O)O)C(OC5OC(CO)C(OC6OC(C(=O)O)C(OC7OC(COS(=O)(=O)O)C(OC8OC(C(=O)O)=C[C@H](O)C8OS(=O)(=O)O)C(O)C7NC(C)=O)[C@@H](O)C6O)C(O)C5NC(C)=O)[C@@H](O)C4O)C(O)C3NC(C)=O)[C@@H](O)C2O)C(O)C1NC(C)=O (some centres not stated)
-2.95%: max response [2, 21]
-0.316%: max response [2, 22]
active: Potency [11] 11200 nM
inactive: Potency [1] | Potency [5] | Potency [6] | activity change, negative = inhibition [2] 0.455% | outcome [7] | Potency [3] | Potency [8] | Potency [9] | Potency [12] | Potency [13] | Potency [14]

COC1CC(O[C@H]2/C(C)=C/CC3CC(C[C@]4(CCC(C)C(C5CCCCC5)O4)O3)OC(=O)[C@H]3C=C(C)/C(=N/O)C4OC/C(=C\C=C\[C@@H]2C)[C@@]43O)OC(C)C1O (some centres not stated)
inactive: Potency [1] | Potency [5] | Potency [6] | activity change, negative = inhibition [2] -12.3% | outcome [7] | Potency [8] | Potency [9] | Potency [12] | Potency [13] | Potency [14] | Potency [18]
-0.335%: max response [2, 22]
active: Potency [11] 10000 nM
13.8%: max response [2, 21]

COC(=O)[C@H]1[C@@H]2C[C@@H]3c4[nH]c5ccccc5c4CCN3C[C@H]2CC[C@H]1O
17.8%: max response [2, 22]
12.3%: max response [2, 21]
inactive: activity change, negative = inhibition [2] 4.52% | Potency [3] | outcome [4]

CCCCCCCCCc1ccc(OCCOCCOCCOCCOCCOCCOCCOCCOCCO)cc1
inactive: Potency [5] | Potency [6] | activity change, negative = inhibition [2] -9.66% | outcome [7] | Potency [8] | activity, negative = inhibition ([10]; parasite line B) -22.2% | Potency [13] | Potency [14] | Potency [15] | Potency [16] | Potency [17] | Potency [18] | Potency [19]
-5.26%: max response [2, 22]
4.66%: max response [2, 21]

CC1(C)S[C@H]2C(NC(=O)[C@@H](N)c3ccc(O)cc3)C(=O)N2[C@@H]1C(=O)O (some centres not stated)
17.1%: max response [2, 21]
inactive: Potency [1] | Potency [5] | Potency [6] | activity change, negative = inhibition [2] 9.47% | outcome [7] | Potency [3] | Potency [8] | Potency [9] | activity, negative = inhibition ([10]; parasite line A) -0.804% | Potency [11] | Potency [12] | Potency [13] | Potency [14] | Potency [15] | Potency [16] | Potency [17] | Potency [18] | Potency [19]
32.6%: max response [2, 22]

O=C(O)C1OC(O)C(O)C(O)C1O (configuration not stated)
inactive: Potency [1] | activity change, negative = inhibition [2] -3.53% | Potency [3] | outcome [4]
-5.5%: max response [2, 22]
-1.15%: max response [2, 21]

CCOC(=O)C1=CC(OC(CC)CC)C(NC(C)=O)C(N)C1 (configuration not stated)
14.9%: max response [2, 21]
inactive: Potency [20] | Potency [5] | Potency [6] | activity change, negative = inhibition [2] 11.6% | outcome [7] | Potency [3] | Potency [8] | Potency [9] | activity, negative = inhibition ([10]; parasite line A) 0.564% | activity, negative = inhibition ([10]; parasite line B) -0.576% | Potency [11] | Potency [12] | Potency [13] | Potency [14] | Potency [15] | Potency [16] | Potency [17] | Potency [18] | Potency [19]
27.8%: max response [2, 22]

N[C@H](Cc1ccc(O)cc1)C(=O)O
-25.6%: max response [2, 21]
inactive: activity change, negative = inhibition [2] 2.68% | Potency [3] | outcome [4]
-23%: max response [2, 22]

CO[C@]12C(COC(N)=O)C3=C(C(=O)C(C)=C(N)C3=O)N1CC1NC12 (some centres not stated)
active: Potency ([10]; parasite line A) 1260 nM | Potency ([10]; parasite line B) 1260 nM | Potency [11] 891 nM | Potency [15] 5010 nM | Potency [16] 5010 nM | Potency [17] 891 nM | Potency [18] 1410 nM | Potency [19] 3550 nM
5.7%: max response [2, 21]
inactive: Potency [5] | Potency [6] | activity change, negative = inhibition [2] 3.3% | outcome [7] | Potency [8]
11.5%: max response [2, 22]

C#C[C@]1(O)CCC2C3CCC4=CC(=O)CCC4C3CC[C@@]21C (some centres not stated)
2.28%: max response [2, 21]
5.87%: max response [2, 22]
inactive: Potency [5] | Potency [6] | activity change, negative = inhibition [2] 3.02% | outcome [7] | Potency [3] | Potency [8]

CC(=O)OC1CCC2C3CCc4cc(O)ccc4C3CCC12C (configuration not stated)
inactive: Potency [5] | Potency [6] | activity change, negative = inhibition [2] -1.06% | outcome [7] | Potency [8] | Potency [9] | activity, negative = inhibition ([10]; parasite line A) 6.77% | activity, negative = inhibition ([10]; parasite line B) 4.39% | Potency [11] | Potency [12] | Potency [13] | Potency [14] | Potency [15] | Potency [16] | Potency [17] | Potency [18] | Potency [19]
8.25%: max response [2, 22]
7.54%: max response [2, 21]

C[C@@]12C=CC(=O)C=C1CCC1C3CC(O)[C@@](O)(C(=O)CO)[C@]3(C)CC(O)[C@]12F (some centres not stated)
25.4%: max response [2, 22]
11.4%: max response [2, 21]
inactive: Potency [5] | Potency [6] | activity change, negative = inhibition [2] 10.8% | outcome [7] | Potency [3] | Potency [8] | Potency [9] | activity, negative = inhibition ([10]; parasite line A) 5.41% | Potency [11] | Potency [12] | Potency [13] | Potency [14] | Potency [15] | Potency [16] | Potency [17] | Potency [18] | Potency [19]
